Shiga inhibitor – Shiga toxin inhibition. AID 2315. Vero cells, Shiga toxin protein synthesis inhibition reporter. inhibition, % at 38.7 µM. actives 9.2% (n = 290,000); in the data active = inhibition mostly above about 28%, no sharp cut-off; inactive = mostly below about 43%; also: 0% is about no effect
CHX counter – counter-screen for Shiga toxin inhibitors: cycloheximide protein synthesis inhibition; cell reporter, cycloheximide protein synthesis inhibition counterscreen; max response, %; actives 12% (n = 300,000); in the data active = max response mostly above about 13%, no sharp cut-off; inactive = mostly below about 14%; also: read at 38.3 µM for the half of the compounds with a filed dose; 0% is about no effect
Pf growth 96h – inhibits malaria parasite growth, 96 h; AID 504834; actives 6.9% (n = 320,000); Potency, µM (titrated, usually from 28.7 µM), inactives show at the top dose activity change, negative = inhibition, hits mostly inhibitors; P. falciparum luciferase reporter growth, 96 h; also: potency is read from the fitted curve at half-maximal effect; % is scaled to controls: 0 for no effect and ±100 for the full control effect
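Parasite growth measured via integrated firefly luciferase reporter in P. falciparum. Infected erythrocytes at 2% hematocrit, 0.05% parasitemia final were treated 96 hours at 37 C under 5% CO2, and luminescence was read.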
Pf growth 48h – P. falciparum growth inhibition at 48 hours (one generation); actives 5.9% (n = 310,000); P. falciparum luciferase growth in erythrocytes, 48 h; Potency, µM (top dose mostly 28.7 µM), for inactives: at the top dose activity change, negative = inhibition, actives largely listed as inhibitors; also: potency is read from the fitted curve at half-maximal effect; % is scaled to controls: 0 for no effect and ±100 for the full control effect
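Luminescence readout; reporter = integrated firefly luciferase in P. falciparum. RBC culture at 2% hematocrit, 0.1% parasitemia final, 37 C/5% CO2; decreased signal taken as growth inhibition.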
LmPK inhibitor – blocks Leishmania mexicana pyruvate kinase activity. Q27686. purified LmPK, Kinase-Glo ATP luminescence, 1 h. Potency, µM (doses to about 57.5 µM), for inactives: at the top dose activity change, negative = inhibition, usual class: inhibitors. actives 0.37% (n = 290,000); also: potency is read from the fitted curve at half-maximal effect; % is scaled to controls: 0 for no effect and ±100 for the full control effect
Target sequence (Q27686 whole entry, looked up): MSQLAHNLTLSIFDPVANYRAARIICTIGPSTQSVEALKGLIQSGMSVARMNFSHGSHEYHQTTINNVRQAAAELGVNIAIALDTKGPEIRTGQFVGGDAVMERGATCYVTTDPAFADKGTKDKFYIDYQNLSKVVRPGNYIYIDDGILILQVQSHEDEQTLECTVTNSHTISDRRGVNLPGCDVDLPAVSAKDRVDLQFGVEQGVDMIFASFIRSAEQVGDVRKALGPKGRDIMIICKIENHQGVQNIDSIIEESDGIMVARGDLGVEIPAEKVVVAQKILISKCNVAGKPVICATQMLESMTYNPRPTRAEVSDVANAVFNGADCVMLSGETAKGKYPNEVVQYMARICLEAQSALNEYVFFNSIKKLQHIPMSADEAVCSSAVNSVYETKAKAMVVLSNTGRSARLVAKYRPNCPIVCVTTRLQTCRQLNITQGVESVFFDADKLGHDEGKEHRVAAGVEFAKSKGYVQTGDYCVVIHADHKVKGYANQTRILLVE
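Kinase-Glo luminescence read after 1 h RT reaction of 0.1 nM LmPK with 0.5 mM PEP and 0.1 mM ADP. Activity scaled between uninhibited and enzyme-free controls.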
The depositor's hits bear a star; i = inactive; ? = inconclusive; . = not tested or not shown; [ ] = remark or other dose. Hits are enriched below; roughly 22% of the tested compounds scored in any of these assays. Unless noted, calls follow the shape of the dose curve; as a rule, active = well fitted inhibition curve with a large enough effect; inconclusive = small, poorly fitted or top-dose-only effect, or another doubt; inactive = no such curve, though single readings can be large or run the other way.

SMILES	Shiga inhibitor	CHX counter	Pf growth 96h	Pf growth 48h	LmPK inhibitor
O=C(CN(c1ccc2c(c1)OCCO2)S(=O)(=O)c1ccccc1)N1CCN(Cc2ccccc2)CC1	-3.0	-3.8	-0.6%	?	1.6%
CC1(C2CC2)NC(=O)N(CC(=O)N2CCN(c3ccccc3)CC2)C1=O (stereo not drawn)	.	.	-9.1%	0.7%	.
CCOc1ccc(C(=O)NCc2ccc3c(c2)OCO3)cc1	12.6	10.0	-25.4%	-3.6%	1.0%
CC1(C)Cc2c(sc3c2c(=N)n(Cc2ccco2)c(=O)n3Cc2ccc(F)cc2)CO1	-7.4	1.2	?	?	-0.5%
COc1ccc(C)cc1NC(=O)c1ccccc1NS(=O)(=O)c1ccc(Cl)s1	2.2	-2.8	?	?	4.3%
CCc1ccc2oc(-c3cccc(NC(=O)c4cccnc4)c3)nc2c1	66.1*	34.5*	-23.5%	-48.3%	-2.2%
CCC(=O)Nc1nc(-c2ccccc2)ns1	61.3*	31.7*	245.1%	328.4%	0.6%
CCCCC(c1nnnn1CC1CCCO1)N1CCN(c2cccc(C)c2C)CC1 (stereo not drawn)	-4.3	1.8	.	13.1µM*	1.9%
Cc1ccccc1-c1noc(CNC(=O)c2ccco2)n1	-6.0	1.8	?	6.8%	2.7%
Cc1cc(C)cc(OCC(=O)Nc2ccc(CN3CCCCC3)cc2)c1	-10.4	16.1	?	11.7µM*	5.2%
O=C(CCC(=O)c1cccs1)c1cccs1	33.9*	40.3*	i	i	?
CCc1cc(CNC(=O)CCc2nnc(Cc3cccc(C)c3)o2)on1	70.8*	7.6	27.9%	40.5%	-2.3%
Nc1n[nH]c(N)c1N=Nc1ccc(Cl)cc1Cl	38.1*	51.7*	57.8%	92.1%	3.0%
COc1cc(SC)ccc1C(=O)Nc1ncc(Cl)cc1Cl	79.3*	34.6*	155.9%	111.7%	4.4%
O=c1c2ccccc2nnn1CSc1nc2ccccc2c(=O)n1Cc1ccco1	-4.7	-1.6	24.1%	1.4%	-0.4%
CC1CCCN(C(=O)N2c3ccccc3Sc3ccccc32)C1 (stereo not drawn)	-13.9	-2.6	?	.	1.1%
CC(C)C(=O)Nc1csc(C(F)(F)F)c1-c1ccccc1	-3.7	-1.6	26.5%	54.8%	1.5%
CCOC(=O)C1C(=O)C=C(C)C(C(=O)OCC)C1c1ccc(OC)cc1 (stereo not drawn)	-6.2	-1.9	-1.0%[5.75 µM]	?	2.9%
CCN1CCN(C(=O)N(CC(=O)Nc2ccc(C(N)=O)cc2)S(=O)(=O)c2ccc(C)cc2)CC1	.	.	49.9%	0.1%	.
Cc1ccc(-n2c(C)cc(/C=N/NC(=O)c3ccncc3)c2C)c(C)c1	13.4	13.5	1.65µM*	2.33µM*	3.0%
O=C(Nc1nnc(C2CC2)s1)c1n[nH]c(=O)c2ccccc12	-9.8	-2.2	-13.7%	?	0.4%
CCCOc1ccc(Cn2c(C)nc([N+](=O)[O-])c2SCC(O)COC)cc1[N+](=O)[O-] (stereo not drawn)	-2.2	-4.0	10.4µM*	?	1.3%
CC(C)(C)c1cc(NCCCn2ccnc2)n2ncc(-c3ccccc3)c2n1	67.3*	36.6*	?	?	0.6%
Cc1ccn2cc(CNS(=O)(=O)c3ccc4ccccc4c3)nc2c1	-5.6	8.8	?	2.5%	-2.2%
COC(=O)[C@@H](C)NC(=O)c1ccc2oc(CCc3ccccc3)nc2c1	30.7*	50.8*	-21.9%	41.1%	-0.6%
SMILES	Shiga inhibitor	CHX counter	Pf growth 96h	Pf growth 48h	LmPK inhibitor
CCn1c(=O)n(CC)c2cc(N3CCCC3)c(NC(=O)c3ccccc3OC)cc21	4.0	-1.7	-2.0%	?	0.3%
CCC(C)NC(=O)c1cn(-c2cccc(C)n2)cn1 (stereo not drawn)	53.4*	19.9*	66.6%	84.4%	0.7%
CNS(=O)(=O)c1cccc(C(=O)NCC(c2cccs2)N2CCOCC2)c1 (stereo not drawn)	.	.	24.2%	-1.2%	.
O=c1[nH]nc(-c2ccc(OCc3ccc(Cl)cc3Cl)cc2)o1	1.6	-6.6	-12.8%	-3.0%	0.3%
CCn1cc(C(=O)NC(C)CCc2ccccc2)c(=O)c2cc(S(=O)(=O)N(C)C)ccc21 (stereo not drawn)	-12.1	-7.7	43.4%	6.57µM*	-0.5%
COc1ccc(NN=Nc2ccc([N+](=O)[O-])cc2)cc1	27.4	32.1*	112.5%	190.6%	2.9%
O=C(COC(=O)c1ccc(F)cc1)NC1CC1	.	.	3.6%	3.5%	.
CCOC(=O)Cn1nc(-c2ccccc2)c(-c2ccccc2)nc1=O	-8.5	-2.1	4.4%	0.7%	6.0%
Cc1nc2c(ccc3c2ccc2nc(C)sc23)s1	70.7*	23.3	26.0%	.	-2.8%
O=C(Nc1ccc(-n2nncc2-c2ccco2)cc1)c1cccc(F)c1	-11.8	6.8	?	-26.2%	-0.6%
O=C(C1CCC1)N1CCC(c2nc3c(nnn3Cc3c(F)cccc3Cl)c(=O)[nH]2)CC1	-7.2	-2.9	56.2%	13.1µM*	0.2%
CC(C)c1ccc(OCC(=O)N2CCCCCC2)c(Br)c1	79.8*	24.6*	8.0%	46.1%	0.5%
CC(C)NC(=O)CC(=O)N/N=C/c1ccccc1F	-7.8	-0.5	252.5%	13.3%	-0.8%
COc1ccccc1CNC(=O)c1ccccc1C(=O)NC(CC(C)C)C(=O)NCc1ccccc1OC (stereo not drawn)	-4.0	15.4	?	1.3%	1.5%
c1ccc(Cn2nnc(CNc3ccccc3)c2-c2c(CNc3ccccc3)nnn2Cc2ccccc2)cc1	-3.3	-2.5	1.85µM*	2.62µM*	1.2%
O=P(O)(O)OP(=O)(O)OP(=O)(O)O	.	.	7.1%	4.2%	.
Cc1ccc(N2CC(O)=C(c3nc4ccccc4c(=O)[nH]3)C2=N)cc1C	-1.6	7.8	36.9%	14.1%	0.0%
O=C(Nc1ccc(N2CCCC2)c(Cl)c1)c1ccco1	92.3*	31.9*	13.2%	-3.9%	-20.5%
CN(C)/C=C1\N=C(c2ccc3c(c2)OCO3)OC1=O	63.9*	27.5*	?	117.1%	-5.0%
O=C(NC(=S)Nc1ccc2cn[nH]c2c1)c1ccccc1	78.7*	40.9*	148.6%	359.4%	-0.9%
c1ccc2c(c1)CNc1ccccc1O2	-2.2	10.0	-13.2%	17.4%	-0.8%
CCc1cc2c(Sc3nc4ccccc4s3)ncnc2s1	24.3	14.0	?	1.85µM*	-5.3%
COc1cccc(/C=C/C(=O)OCC(=O)NCC2CCCO2)c1OC (stereo not drawn)	5.4	16.6	470.0%	-0.2%	-2.8%
CCOc1ccc(/C=C/c2nc(C#N)c(NCCCOC)o2)cc1	5.6	-1.5	-1.5%	?	-0.7%
CN(c1ccccc1)S(=O)(=O)c1ccc(C(=O)OCC(=O)NCc2cccs2)cc1	-4.7	-7.7	21.1%	?	-0.5%
CCOC(=O)CC(=O)CSc1nc2ccccc2c(=O)n1-c1ccc(C(=O)N2CCOCC2)cc1	-4.8	-4.6	.	1.65µM*	-2.2%
